Source: PubChem BioAssay
A selection: hits, their analogues and other compounds. The true share with any hit is near 2.8%.
HEK293 viab = GF-AFC viability counterscreen for inhibitors of alpha-synuclein gene (SNCA) expression. HEK-293-SNCA-luc viability, GF-AFC fluorescence, 24 h. Potency, µM (doses to about 57.1 µM), inactives show top-dose activity change, negative = cytotoxicity, usual class: cytotoxic. hit rate 0.12% among 150,000. AID 1671193, 2021;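 also: potency is read from the fitted curve at half-maximal effect; 0% = DMSO-treated cells and -100% = medium-only wells without cells; nearly all actives have a fitted effect of over 30% in size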
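Cytotoxicity counterscreen: after 24 h compound treatment of genome-edited SNCA-luciferase HEK-293 cells, live-cell protease substrate GF-AFC read by fluorescence after 30 min; activity scaled between DMSO (0%) and medium-only (-100%), curves Hill-fitted.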
KDM5B inh = Primary screen for KDM5B Histone Demethylases FDH-coupled qHTS. hit rate 2.6% among 220,000. KDM5B demethylase, FDH-coupled NADH fluorescence (FDH is formaldehyde dehydrogenase). Lysine-specific demethylase 5B (Homo sapiens), Q9UGL1. Potency, µM (top dose mostly 57.7 µM), hits mostly inhibitors; also: potency is read from the fitted curve at half-maximal effect; 0% is about no effect; nearly all actives have a fitted effect of over 70% in size
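qHTS format, multiple compound concentrations. Buffer 50 mM HEPES pH 7.5/0.01% Tween-20; 200 nM KDM5BΔAP final; 10 min compound preincubation; substrate-mix levels 12.5 µM peptide, 25 µM α-KG, 0.25 mM NAD⁺; 30 min RT; ΔRFU.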
SNCA expr inh = Primary qHTS assay for inhibitors of alpha-synuclein gene (SNCA) expression. HEK-293 SNCA-luciferase knock-in, luminescence, 24 h. Potency, µM (doses to about 57.2 µM), for inactives: top-dose activity change, negative = inhibition, usual class: inhibitors. hit rate 0.17% among 140,000. AID 1671194, 2021;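 also: potency is read from the fitted curve at half-maximal effect; plate controls were DMSO cells for no effect and cell-free wells for full effect; nearly all actives have a fitted effect of over 45% in size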
IP6K1 inh = Primary qHTS assay for small molecule inhibitors of Inositol hexaphosphate kinase 1 (IP6K1) | IP6K1 kinase, ADP-Glo luminescence, 2 h; active compounds read low | hit rate 0.81% among 140,000 | Inositol hexakisphosphate kinase 1 (Homo sapiens), Q92551 | AID 1645851, 2021 | activity change, % (series mostly up to about 58 µM); in the data active = activity change below about -25%; also: % is scaled to controls: 0 for no effect and ±100 for the full control effect
Target sequence (Q92551 whole entry, looked up): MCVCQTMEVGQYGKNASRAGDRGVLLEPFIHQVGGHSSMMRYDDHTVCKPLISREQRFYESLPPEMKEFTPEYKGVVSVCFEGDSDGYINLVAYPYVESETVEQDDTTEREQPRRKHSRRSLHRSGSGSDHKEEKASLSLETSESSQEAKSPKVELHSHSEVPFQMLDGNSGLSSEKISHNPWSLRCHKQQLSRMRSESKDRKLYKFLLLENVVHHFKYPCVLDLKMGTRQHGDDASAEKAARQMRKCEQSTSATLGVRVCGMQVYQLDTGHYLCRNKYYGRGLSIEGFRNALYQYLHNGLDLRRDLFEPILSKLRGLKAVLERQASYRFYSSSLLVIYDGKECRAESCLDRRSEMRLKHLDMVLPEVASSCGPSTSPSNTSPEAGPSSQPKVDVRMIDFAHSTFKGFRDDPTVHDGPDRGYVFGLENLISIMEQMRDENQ
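ADP-Glo luminescence measures ADP made by human IP6K1 during a 2 h RT reaction with ATP/IP6 (mix at 1.3 mM/130 uM); top library doses 57.5 and 19.1 uM final.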
Active calls of the source: *; [ ] = another dose, or the depositor's remark. Unless noted, calls follow the shape of the dose curve; as a rule, active = well fitted curve in the direction sought with a large enough effect; inconclusive = small, poorly fitted or top-dose-only effect, or another doubt; inactive = no such curve, though single readings can be large; an effect the other way counts as inactive or inconclusive.

Results for O=C(NCc1cccn1Cc1cccc(F)c1)NC12CC3CC(CC(C3)C1)C2 ?
KDM5B inh: inactive

What do the screens show for `CN1CCN(c2ncc3nc(-c4cccs4)c(=O)n(Cc4cccs4)c3n2)CC1`?
HEK293 viab: inconclusive; SNCA expr inh: 13%

Results for Cc1ccccc1-c1noc(-c2ccc(NC(C)c3cnn(C)c3)nc2)n1 (stereo unspecified) ?
HEK293 viab: inconclusive; KDM5B inh: 28µM*; SNCA expr inh: inconclusive; IP6K1 inh: 25

How did Cc1nc([C@@H]2CN(C(=O)c3nn(C)c4ccccc34)C[C@H]2C(N)=O)n[nH]1 do in these assays?
HEK293 viab: 9%; KDM5B inh: inactive; SNCA expr inh: 57%; IP6K1 inh: 14

Results for O=C(NCC1Cn2cccc2CN1Cc1ccccc1)NC1CCCCC1 (stereo unspecified) ?
HEK293 viab: 11%; KDM5B inh: 28µM*; SNCA expr inh: -2%; IP6K1 inh: 7

Results for C[C@]1(CO)[C@H]2Cc3sc(NC(=O)c4ccc(F)cc4)nc3[C@@H](CC(=O)NC3CC3)[C@]2(C)CC[C@H]1O ?
HEK293 viab: -7%; KDM5B inh: inactive; SNCA expr inh: 0%; IP6K1 inh: 12

Results for CCOC(=O)CNC(=O)CSc1cn(CC(=O)N2CCOCC2)c2ccccc12 ?
KDM5B inh: inactive

Results for CN(C)C[C@@H]1CN(C2CCOCC2)C[C@H]1NC(=O)c1cc2ccccc2[nH]1 ?
HEK293 viab: -9%; KDM5B inh: 28µM*; SNCA expr inh: 1%; IP6K1 inh: 23

How did CC(C)NC(=O)c1noc(-c2ccc[nH]c2=O)n1 do in these assays?
HEK293 viab: 9%; KDM5B inh: inactive; SNCA expr inh: -24%; IP6K1 inh: 10

Results for COc1ccc(C(=O)N2CCN(c3nnc4ccccn34)CC2)cc1OC ?
HEK293 viab: -4%; KDM5B inh: 25µM*; SNCA expr inh: -22%; IP6K1 inh: 8

Results for Cc1cc(C)n(CCC(=O)N[C@@H]2CN(Cc3ccccc3)C[C@H]2CN(C)C)n1 ?
HEK293 viab: -21%; KDM5B inh: inactive; SNCA expr inh: -25%; IP6K1 inh: -3

How did c1cncc(-c2nc3ncccc3[nH]2)c1 do in these assays?
HEK293 viab: 10%[87.6 µM]; KDM5B inh: 35µM*; SNCA expr inh: -2%[87.6 µM]; IP6K1 inh: 5

How did O=C(c1ccccc1)N1CCC2(C1)C(=O)Nc1ccccc12 (stereo unspecified) do in these assays?
HEK293 viab: 2%[87.6 µM]; KDM5B inh: inactive; SNCA expr inh: 16%[87.6 µM]; IP6K1 inh: -7

What do the screens show for `CN1C(=O)CO[C@H]2CCN(Cc3cccc(OC(F)(F)F)c3)CC[C@@H]21`?
HEK293 viab: 9%[87.6 µM]; KDM5B inh: inactive; SNCA expr inh: -1%[87.6 µM]; IP6K1 inh: -7

Results for CN(C)c1cccc(NC(=O)Cc2c[nH]c3ncc(-c4cnn(C)c4)cc23)c1 ?
HEK293 viab: -25%[87.6 µM]; KDM5B inh: inconclusive; SNCA expr inh: 14%[87.6 µM]; IP6K1 inh: -14

What do the screens show for `O=C(NCCc1nc(Cc2ccccc2)no1)[C@H]1CCC[C@H](O)C1`?
HEK293 viab: 0%; KDM5B inh: inactive; SNCA expr inh: 1%; IP6K1 inh: 16

How did Cc1noc(C)c1CC(=O)N1CCCC2(C1)Nc1cccnc1NC2=NCc1ccccc1 (stereo unspecified) do in these assays?
HEK293 viab: 3%; KDM5B inh: 28µM*; SNCA expr inh: 3%; IP6K1 inh: 12

What do the screens show for `Cc1ccc(C)c(-c2cc3c(=O)n(CCNC(=O)c4cccc(N(C)C)c4)ccn3n2)c1`?
HEK293 viab: inconclusive; KDM5B inh: 32µM*; SNCA expr inh: inconclusive; IP6K1 inh: 7

Results for COc1ccc(-c2cc(C(=O)N3CCOCC3)c3c(C)nn(-c4ccccc4)c3n2)cc1 ?
HEK293 viab: -2%; KDM5B inh: 79µM*; SNCA expr inh: 176%; IP6K1 inh: 2

How did Cc1ccc(CN2CCC(CNc3nccc(-c4ccccn4)n3)CC2)o1 do in these assays?
HEK293 viab: -6%; KDM5B inh: 28µM*; SNCA expr inh: 7%; IP6K1 inh: -5

What do the screens show for `CCN(C(=O)c1ccco1)c1nc(-c2ccc(C)cc2)cs1`?
KDM5B inh: inactive

What do the screens show for `COc1cccc(NC(=O)C2(C)CCCc3cnc(N(C)C)nc32)c1` (stereo unspecified)?
HEK293 viab: -15%[87.6 µM]; KDM5B inh: 40µM*; SNCA expr inh: inconclusive; IP6K1 inh: 5

Results for Cc1cc(C(=O)NC(C)CCCC(C)C)c2ccccc2n1 (stereo unspecified) ?
KDM5B inh: inactive

Results for COc1ccc(C(=O)Cn2c(=O)c(-c3cc(C)ccc3NC(C)=O)nc3ccccc32)cc1 ?
HEK293 viab: inconclusive; KDM5B inh: inconclusive; SNCA expr inh: -5%; IP6K1 inh: -15

What do the screens show for `CC(=O)Nc1ccc(CN2CCC[C@H]2c2nc(-c3ccnc(N4CCC(C(N)=O)CC4)c3)no2)cc1`?
HEK293 viab: 4%; KDM5B inh: 32µM*; SNCA expr inh: 15%; IP6K1 inh: 13

How did CC(C)C(=O)N1Cc2ccccc2CC2(CCCCN2Cc2ccncc2)C1 (stereo unspecified) do in these assays?
HEK293 viab: -4%; KDM5B inh: inactive; SNCA expr inh: -14%; IP6K1 inh: -9

Results for CC(=O)Nc1ccc(CN2CCC[C@H]2c2nc(-c3ccc(N4CCC(C(N)=O)CC4)nc3)no2)cc1 ?
HEK293 viab: 7%; KDM5B inh: inconclusive; SNCA expr inh: -10%; IP6K1 inh: 1

Results for CCn1c(CO)nnc1C1CC(NC(=O)c2scc3c2CCCC3)C1 (stereo unspecified) ?
HEK293 viab: -20%; KDM5B inh: inactive; SNCA expr inh: -19%; IP6K1 inh: 2

How did CC(C)NC(=O)c1nc(-c2ccsc2)c2ccccn12 do in these assays?
HEK293 viab: -4%[87.6 µM]; KDM5B inh: 112µM*; SNCA expr inh: -3%[87.6 µM]; IP6K1 inh: -20

How did CCCNC(=O)N1CCc2c(sc3ncnc(N4CCN(C)CC4)c23)C1 do in these assays?
HEK293 viab: 5%; KDM5B inh: 28µM*; SNCA expr inh: -6%; IP6K1 inh: -3

Results for O=C(c1cc(-c2ccccc2F)cc2c1OCCN2Cc1cccnc1)N1CC(O)C1 ?
HEK293 viab: -2%[87.6 µM]; KDM5B inh: 40µM*; SNCA expr inh: -9%[87.6 µM]; IP6K1 inh: -15

How did CN(C)Cc1nnc(C2CC(Nc3cncc(C(=O)N(C)C)n3)C2)n1C (stereo unspecified) do in these assays?
HEK293 viab: 2%; KDM5B inh: 28µM*; SNCA expr inh: 2%; IP6K1 inh: 0

Results for Cc1noc(C)c1-c1cc2c(c(-c3cccc(CO)c3)c1)C(=O)N(C)C2 ?
HEK293 viab: -12%[87.6 µM]; KDM5B inh: inactive; SNCA expr inh: 64%[87.6 µM]; IP6K1 inh: 15
